PubChem BioAssay AID488922 (Johns Hopkins Ion Channel Center, 2010)
In all, about 310,000 compounds went through this assay and about 3,800 (1.2%) were called active.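 The calls were made as follows: active = ratio B-score over 3 SD below the library mean, with starting fluorescence within 5 SD of its mean; inactive = the rest, inconclusive results apart.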 Only a selection was taken, and actives are over-represented in it overall.

What follows are molecules tested against Potassium channel subfamily K member 9 (Homo sapiens) (UniProt Q9NPC2) (assay: KCNK9 potassium channel inhibitors, primary screen, HEK293 cells, thallium flux (AID 488922;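 as to B-score: negative B-score means less thallium flux so channel inhibition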)). Conditions: HEK293 KCNK9, FluxOR thallium flux fluorescence, at 10 µM; active compounds read low.
Potassium channel subfamily K member 9 (Homo sapiens), sequence (Q9NPC2 whole entry, looked up): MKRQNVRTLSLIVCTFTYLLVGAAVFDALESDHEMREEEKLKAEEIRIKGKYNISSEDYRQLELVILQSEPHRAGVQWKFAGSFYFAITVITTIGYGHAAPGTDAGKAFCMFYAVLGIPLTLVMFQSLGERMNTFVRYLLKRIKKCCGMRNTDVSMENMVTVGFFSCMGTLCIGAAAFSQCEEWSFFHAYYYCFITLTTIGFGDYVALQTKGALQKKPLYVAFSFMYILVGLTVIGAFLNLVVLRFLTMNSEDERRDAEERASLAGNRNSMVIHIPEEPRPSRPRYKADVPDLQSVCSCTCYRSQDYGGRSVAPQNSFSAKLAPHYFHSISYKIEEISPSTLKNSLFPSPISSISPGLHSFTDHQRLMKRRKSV
In the case of Cc1ccc(CNC(=O)CCS(=O)(=O)c2ccc3c(c2)CC(C)N3C(=O)C2CC2)o1 (stereo unspecified), the B-score is reported as “inactive”. In the case of CCOCCCNc1nc(-c2ccccc2)nc2ccccc12, the B-score is reported as “inactive”. In the case of CS(=O)(=O)n1nc(-c2ccccc2)nc1NCc1ccco1, the B-score is reported as “inactive”. For COC(=O)N/N=C/c1cn(CCCOc2ccc(C)cc2)c2ccccc12, the B-score was “inactive”. O=C(Nc1cccc(Cl)c1)Nc1ccccc1NS(=O)(=O)c1cccs1 was tested, and the B-score was -7.87 (active). In the case of Cc1ccc(O)c(CNc2nc3ccccc3n2C)c1, the B-score is reported as “inactive”. With COc1ccc2c(CC(=O)N3CCc4cc(OC)c(OC)cc4C3)coc2c1 the B-score was “inactive”. For O=C(Nc1cccnc1)c1cc([N+](=O)[O-])ccc1Cl, the B-score was “inactive”. For Cc1n[nH]c(=O)c2c1nnn2Cc1ccc(F)cc1, the B-score was “inactive”. CCCC(=O)Nc1ccccc1N1CCN(C(=O)c2ccccc2)CC1 was tested, and the B-score was “inactive”. With Cc1cnc(NC(=O)c2ccccn2)s1 the B-score was “inactive”. For O=C1c2ccccc2S(=O)(=O)N1CC(O)Cn1c2ccccc2c2ccccc21 (stereo unspecified), the B-score was -10.9 (active). In the case of COc1ccccc1C(=O)Nn1cnnc1, the B-score is reported as “inactive”. CC(=O)Nc1ccc(S(=O)(=O)NNC(=O)CCc2ccccc2)cc1 was tested, and the B-score was “inactive”. With CCc1ccc(NC(=O)NC(C)c2ccc3c(c2)OCO3)cc1 (stereo unspecified) the B-score was “inactive”. CCOc1ncccc1C(=O)NCCc1ccc(OC)cc1 was tested, and the B-score was “inactive”. COC(=O)c1sccc1NC(=O)c1cc(OC)c(OC)c(OC)c1 was tested, and the B-score was “inactive”. In the case of CCCCCn1c(=O)c(C(=O)OCC)c(Cl)c2ccccc21, the B-score is reported as -8.35 (active). For O=S(=O)(NC1CCCCC1N1CCN(c2ccccc2F)CC1)c1ccccc1 (stereo unspecified), the B-score was -7.59 (active). With O=C(NCc1ccccn1)Nc1ccc(Cl)cc1 the B-score was “inactive”. CC(OC(=O)c1ccc(NS(=O)(=O)c2ccc3[nH]c(=O)[nH]c3c2)cc1)C(=O)Nc1cccc(Cl)c1Cl (stereo unspecified) was tested, and the B-score was “inactive”. In the case of COC(=O)COc1ccc2c(=O)c(Oc3ccccc3Br)coc2c1, the B-score is reported as “inactive”. In the case of COc1ccccc1-c1nnc(-c2ccc(F)cc2)o1, the B-score is reported as “inactive”. In the case of COc1ccccc1Cn1c(CO)nc2ccccc21, the B-score is reported as “inactive”. For CCOC(=O)[C@@H]1[C@H]2COc3cc(OC)ccc3[C@H]2N2C(=O)N(c3ccc(F)cc3)C(=O)[C@]12C, the B-score was “inactive”. With O=S(=O)(Cc1nnnn1-c1ccc(Br)cc1)c1ccc(F)cc1 the B-score was “inactive”. COc1cc(-c2nnc(Cn3cc(C(F)(F)F)ccc3=O)o2)cc(OC)c1OC was tested, and the B-score was “inactive”. For COC(=O)c1cc2nc(-c3ccccc3)cc(C(F)(F)F)n2n1, the B-score was “inactive”. For FC(F)(F)c1cc(-c2ccco2)nc(NCc2ccc(Cl)cc2)n1, the B-score was -8.22 (active). For CN=C1SC(CC(=O)Nc2ccc(C(=O)O)cc2)C(=O)N1C (stereo unspecified), the B-score was “inactive”. O=C(Cn1cc(C(=O)c2cccs2)c2ccccc21)NCc1cccs1 was tested, and the B-score was -13.5 (active). For COc1ccc(C)cc1NC(=O)CNCc1cccs1, the B-score was “inactive”. For O=C(c1ccc(Cn2cc([N+](=O)[O-])cn2)o1)N1CCCC1, the B-score was “inactive”. In the case of Cc1nc2ccccc2nc1N/N=C/c1ccc(O)cc1O, the B-score is reported as “inactive”. For Cc1c(OC(C)C(=O)N[C@@H](Cc2ccccc2)C(=O)O)ccc2c3c(c(=O)oc12)CCCC3 (stereo partly specified), the B-score was “inactive”. In the case of COc1cc(C(O)c2nc3ccccc3n2C)cc(OC)c1OC (stereo unspecified), the B-score is reported as “inactive”. For O=C(COC(=O)C1CC2C=CC1C2)Nc1ccccc1 (stereo unspecified), the B-score was “inactive”. CN(c1ccccc1)c1ccc(/C=c2\s/c(=C(/C#N)C(=O)C(C)(C)C)n(Cc3ccco3)c2=O)cc1 was tested, and the B-score was “inactive”. O=C(NCCc1ccc(Cl)cc1)C1CCCN1C(=O)NCc1ccccc1 (stereo unspecified) was tested, and the B-score was “inactive”. In the case of O=C1[C@H]2[C@@H](c3ccc(Cl)cc3)N3C(=O)N(c4cccc(F)c4)C(=O)[C@@]3(Cc3ccccc3)[C@H]2C(=O)N1C1CCCCC1, the B-score is reported as “inactive”. For CCCCn1c(=O)c(C(C)=O)c(O)c2ccccc21, the B-score was “inactive”. With C=C(Br)CN1CCN(CC(=C)Br)CC1 the B-score was “inactive”. In the case of CCC1Nc2ncnc(N3CCN(c4ccccc4)CC3)c2N(Cc2ccc(Cl)cc2)C1=O (stereo unspecified), the B-score is reported as “inactive”. With Cc1c(C(=O)NC2CCCCC2)oc2ccccc12 the B-score was “inactive”. With COC(=O)Nc1ncc(CN2CCCCC2)s1 the B-score was “inactive”. In the case of CCOC(=O)Cn1c(-c2cccnc2Cl)nc2ccccc21, the B-score is reported as “inactive”. For COC(=O)C1=C(Nc2ccc(C)cc2)C=C(C)C(C(=O)OC)C1c1ccc(F)cc1 (stereo unspecified), the B-score was -10.4 (active). COc1ccc(OC)c(C(=O)c2coc3ccc(OC)cc23)c1 was tested, and the B-score was -15 (active). For CCOC(=O)c1nnn2c3ccccc3c(=O)n(C)c12, the B-score was “inactive”. In the case of N#Cc1c(NC(=O)CCCN2C(=O)c3ccccc3C2=O)oc(-c2ccccc2)c1-c1ccccc1, the B-score is reported as “inactive”. In the case of Cc1ccc(-c2cc(C(=O)N/N=C/C=C/c3ccco3)c3ccccc3n2)cc1C, the B-score is reported as “inactive”. CCOc1ccc(-n2c(SCC(=O)NC3CCS(=O)(=O)C3)nnc2-c2cccnc2)cc1 (stereo unspecified) was tested, and the B-score was “inactive”. In the case of CC1Cc2ccccc2N1C(=O)c1cc2sccc2n1Cc1ccccc1 (stereo unspecified), the B-score is reported as “inactive”. With Cc1cc(Cl)ccc1OCc1nc(-c2ccncc2)no1 the B-score was “inactive”. With CCn1c(=O)n(CC)c2cc(N3CCCC3)c(NC(=O)c3ccccc3Br)cc21 the B-score was “inactive”. In the case of Cc1nc(-c2ccc(F)cc2)c(CC(=O)Nc2cc(S(=O)(=O)N3CCCCC3)ccc2C)s1, the B-score is reported as “inactive”. O=C(CN1CCCCCC1)NCCN1C(=O)S/C(=C\c2ccccc2Cl)C1=O was tested, and the B-score was “inactive”. COc1ccc(OCCCC(=O)NCCc2ccccc2)cc1 was tested, and the B-score was “inactive”. O=c1c([N+](=O)[O-])cc(C(F)(F)F)cn1Cc1cccc(Cl)c1 was tested, and the B-score was “inactive”. With CC(/C=N/NC(=O)c1cc(-c2ccc3ccccc3c2)n[nH]1)=C\c1ccco1 the B-score was -6.63 (active). For CCCC1=Nc2cc(C(=O)NCCN3CCCC3)ccc2Sc2ccccc21, the B-score was “inactive”. O=C(CN1C(=O)S/C(=C\c2ccccc2Cl)C1=O)NC1C=CS(=O)(=O)C1 (stereo unspecified) was tested, and the B-score was “inactive”. With CCOc1ccc(CN(Cc2ccco2)S(=O)(=O)c2ccc(-n3cnnn3)c(OC)c2)cc1 the B-score was “inactive”. With CN(C)c1ccc(C(CNC(=O)c2ccc(F)cc2)c2c[nH]c3ccccc23)cc1 (stereo unspecified) the B-score was -13 (active). For CC(Sc1nnnn1C)C(=O)NC(=O)NC1CCCCC1 (stereo unspecified), the B-score was “inactive”. For COc1ccc(COC(=O)NC(C(=O)O)c2ccccc2)cc1 (stereo unspecified), the B-score was “inactive”. With COc1ccc(C(=O)Nc2ccccc2C(=O)N/N=C/c2ccccc2OC)cc1 the B-score was -13.5 (active). In the case of CC(C)(C)NC(=O)COC(=O)c1cc(Br)ccc1Cl, the B-score is reported as “inactive”. In the case of Nc1cc(C(F)(F)F)ccc1N1CCOCC1, the B-score is reported as “inactive”. With CN(c1ccccc1)S(=O)(=O)c1cccc(C(=O)NNC(=O)c2ccncc2)c1 the B-score was “inactive”. In the case of Cc1cc(CNCc2c(C(=O)N(C)Cc3ccccc3)nc3ccccn23)nn1C, the B-score is reported as “inactive”. In the case of CC(C)(C)SCCSC1=CC(=O)CC(c2ccccc2)C1 (stereo unspecified), the B-score is reported as “inactive”. In the case of COc1ccc(Br)cc1CN(C)CC(=O)Nc1cc(Cl)cc(Cl)c1, the B-score is reported as “inactive”. In the case of CC(=O)Nc1ccc(NC(=O)CN2C(=O)COc3ccc(S(=O)(=O)N4CCCCC4)cc32)cc1, the B-score is reported as “inactive”. Cc1ccc2oc(C(=O)N3CCN(C)C[C@@H]3C(C)C)c(C)c2c1 was tested, and the B-score was “inactive”. With CCNC(=O)CSc1nc(-c2ccccc2)cs1 the B-score was “inactive”. O=C(COC(=O)c1cccs1)NCc1cccs1 was tested, and the B-score was “inactive”. CCCCCCCCCCOC(=O)Cn1c(COc2ccc(C)cc2)[n+](C)c2ccccc21 was tested, and the B-score was -11.4 (active). With COC(=O)c1c(NC(=O)C(=O)N2CCCCC2)sc2c1CC(C)(C)OC2 the B-score was “inactive”. For C=CCNC(=O)COC(=O)c1ccccc1C(=O)N(C)C1CCCCC1, the B-score was -6.84 (active). With COc1ccc(C(=O)NN2C(=O)C3C(c4ccccc4)C=CC(c4ccccc4)C3C2=O)cc1 (stereo unspecified) the B-score was -8.93 (active). In the case of O=C(NCCc1ccccc1)c1ccc2c(c1)N(Cc1ccccc1)CCS2, the B-score is reported as -9.05 (active). With Cc1cccc(NC(=O)CN2CCCN(S(=O)(=O)c3ccc(Br)s3)CC2)c1 the B-score was -14.6 (active). CN(C)S(=O)(=O)c1cccc(NC(=O)COC(=O)C2(c3ccccc3F)CCCC2)c1 was tested, and the B-score was “inactive”. Cc1ccc(CSc2nsc(C)c2C#N)cc1 was tested, and the B-score was “inactive”. For COc1cccc(OC)c1C(=O)Nc1sc2c(c1C(N)=O)CCCC2, the B-score was -11.2 (active). COc1ccccc1-n1ccnc(SCC(=O)NC2CCCCC2)c1=O was tested, and the B-score was “inactive”. In the case of CN(Cc1ccccc1)C(=O)COC(=O)c1ccccc1Nc1ccccc1, the B-score is reported as “inactive”. In the case of Cc1cc(=O)[nH]c(N/N=C/c2c(C)nn(-c3ccccc3Cl)c2Cl)n1, the B-score is reported as -6.92 (active). O=C(COc1ccc(F)cc1)N(CC1=CCS(=O)(=O)C1)c1ccccc1 was tested, and the B-score was “inactive”. For O=C(Cc1csc(Nc2nc(=S)[nH]c3ccccc23)n1)NCCCN1CCN(c2cccc(Cl)c2)CC1, the B-score was “inactive”. With Cc1ccc(C)c(Cn2cnc3c(oc4ccccc43)c2=O)c1 the B-score was “inactive”. In the case of CC1CCCN(CCCNC(=O)CN2C(=O)COc3ccc(S(=O)(=O)N4CCOCC4)cc32)C1 (stereo unspecified), the B-score is reported as “inactive”. With Cc1cccc(C)c1NC(=O)c1ccc(CN2CCc3ccccc3C2)cc1 the B-score was “inactive”. c1ccc(C(c2ccccc2)N2CCN(Cc3nnnn3C3CCCCC3)CC2)cc1 was tested, and the B-score was -14.6 (active). In the case of N/C(=N\OC(=O)COc1ccc([N+](=O)[O-])cc1)c1ccc(Br)cc1, the B-score is reported as “inactive”. O=C(CCc1n[nH]c(=O)[nH]c1=O)N/N=C/c1ccc(Br)o1 was tested, and the B-score was “inactive”. For Cc1cc(C=O)c(C)n1-c1ccc(NC2CCCCC2)c([N+](=O)[O-])c1, the B-score was -24.9 (active). CCSc1nsc(NC(=O)Nc2cccc(C(C)=O)c2)n1 was tested, and the B-score was “inactive”. For CN(CC(=O)Nc1cccc(F)c1)C(=O)C1=COCCO1, the B-score was “inactive”. With COC(=O)c1ccccc1Sc1c(/C=N/OCc2ccc(Cl)cc2)c(C(F)(F)F)nn1C the B-score was “inactive”.
